High-throughput results from PubChem.
The full list was thinned out, with hits kept by preference.
Methyltransferases = Primary Screen for Target Class Profiling of Small Molecule Inhibitors of Methyltransferases; purified enzyme, MTase-Glo SAH luminescence; active compounds read low; calls only at 40 µM; 25,000 compounds, 3.9% hits; AID 1745853, 2022; call rule not given here
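Each enzyme was reacted with SAM and its substrate, with compounds tested once at 40 uM; SAH formed was read by MTase-Glo luminescence.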
The depositor's hits bear a star; i = inactive; + = active, no number; ! = not confirmed by another sample. % is scaled to controls: 0 for no effect and ±100 for the full control effect.

SMILES | Methyltransferases
C[C@]1(O)CC[C@@H]2C(C(=O)O)=CO[C@@H](O[C@@H]3O[C@H](COC(=O)c4ccc(O)cc4)[C@@H](O)[C@H](O)[C@H]3O)[C@@H]21 | i
C[C@@H]1O[C@@H](O[C@H]2[C@H](O[C@H]3[C@H](O[C@H]4CC[C@@]5(C)C(CC[C@]6(C)C5CC=C5[C@@H]7CC(C)(C)C[C@@H](O)[C@]7(C)CC[C@]56C)[C@@]4(C)CO)O[C@H](C(=O)O)[C@@H](O)[C@@H]3O)O[C@H](CO)[C@H](O)[C@@H]2O)[C@H](O)[C@H](O)[C@H]1O (stereo partly drawn) | i
Cc1ccc(NC(=O)CSc2nnc3n(Cc4ccccc4)c(=O)c4ccccc4n23)cc1C | i
COC(=O)C1=C(C)NC(C)=C(C(=O)OC)C1c1cccc(NC(=O)NCCCN2CCC(c3cccc(OC)c3)CC2)c1 | +!
C=C[C@H]1[C@H](O[C@@H]2O[C@H](CO)[C@@H](O)[C@H](O)[C@H]2O)OC=C(C(=O)OC)[C@H]1CCOC(=O)c1cc(O)c(O)c(O)c1 | +
CCCCNc1ncc(C(=O)NCc2ccc(-n3ccnc3)cc2)c(NC2CCC(O)CC2)n1 (stereo not drawn) | +
COc1ccc2cc(CNc3ccc(C)cc3)c(=O)n(CC(=O)Nc3cccc(C(F)(F)F)c3)c2c1 | +
COc1cccc(CNC(=O)CCc2nnc3n(Cc4ccc(Cl)cc4)c(=O)c4ccccc4n23)c1 | i
O=C(O)Cc1c(-c2ccccc2)c2cc(Br)ccc2[nH]c1=O | i
CCCC1c2cccn2CCN1C(=O)Nc1ccc(F)c(Cl)c1 (stereo not drawn) | i
COc1ccccc1CNC(=O)C1(C)Cn2nc(-c3ccccc3)cc2C(=O)N1Cc1ccc2c(c1)OCO2 (stereo not drawn) | i
CN1C(=O)c2cc(C(=O)NCc3ccccc3Cl)nn2CC1(C)C(=O)NCc1ccccc1 (stereo not drawn) | i
COC(=O)C1=CO[C@@H](O[C@@H]2O[C@H](CO)[C@@H](O)[C@H](O)[C@H]2O)[C@@H]2C(COC(C)=O)=C[C@H](O)[C@H]12 | i
CC1CCCCC1NC(=O)C1(C)Cn2c(nc3ccccc32)C(=O)N1Cc1ccccc1 (stereo not drawn) | i
Cc1cccc(CNC(=O)C2(C)Cn3cnc(C(=O)NCc4ccccn4)c3C(=O)N2C2CC2)c1 (stereo not drawn) | i
COc1ccc(N2CCN(C(=O)c3ccc(Nc4nc5ccccc5n5nnnc45)cc3)CC2)cc1 | i
COc1cc([C@@H]2Nc3c(Cl)cccc3[C@@H]3C=CC[C@@H]32)cc(Br)c1OC | i
C=CCn1c(=O)c2ccc(C(=O)NC(C)C)cc2n2c(=O)n(CC(=O)Nc3cc(C)ccc3C)nc12 | i
Cc1ccc(C)c(N2C(=O)CSc3c(c4ccccc4n3C)C2C(=O)NCc2ccc(F)cc2)c1 (stereo not drawn) | i
COC(=O)c1cc2n(n1)CC(C)(C(=O)NC1CCCCC1)N(c1ccc(C)cc1C)C2=O (stereo not drawn) | i
COc1ccc(OC)c2c1cc1n2CC(C)(C(=O)NC2CCCCCC2)N(Cc2cccs2)C1=O (stereo not drawn) | i
CCN1C(=O)c2cc(C(=O)N3CCC(N4CCCCC4)CC3)nn2CC1(C)C(=O)NC1CCCC1 (stereo not drawn) | i
CC(=O)Nc1c2n(c3ccc(F)cc13)CC(C)(C(=O)NC1CCCC1)N(CCc1ccccc1)C2=O (stereo not drawn) | i
CN(C)CCOC(C)(c1ccccc1)c1ccc(Cl)cc1 (stereo not drawn) | +
O=C(c1ccc(Cl)cc1)N1CCN(c2ccnc3cc(Cl)ccc23)CC1 | +
SMILES | Methyltransferases
Cn1c2c(c3ccccc31)C(C(=O)NCc1ccccc1)N(Cc1ccco1)C(=O)CS2 (stereo not drawn) | i
Cc1ccc(CCN2C(=O)CSc3c(c4ccccc4n3C)C2C(=O)NCc2ccc(F)cc2)cc1 (stereo not drawn) | i
COc1cc(C2Oc3c(OC)cc(CCCO[C@@H]4O[C@H](CO)[C@@H](O)[C@H](O)[C@H]4O)cc3C2CO)ccc1O (stereo partly drawn) | +
COc1cc(OC)cc(N2C(=O)c3ccc(-c4ccco4)n3CC2(C)C(=O)NC2CCCC2)c1 (stereo not drawn) | i
CCCn1c(=O)c2ccc(C(=O)NC3CCCC3)cc2n2c(=O)n(CC(=O)Nc3ccc(F)cc3)nc12 | i
CC(=O)c1c(O)cc(O[C@@H]2O[C@H](CO)[C@@H](O)[C@H](O)[C@H]2O)cc1O | i
COc1ccc(N2C(=O)CSc3c(c4ccccc4n3C)C2C(=O)NCc2ccc(F)cc2)cc1OC (stereo not drawn) | i
CNc1nc(Nc2ccc(C(=O)N3CCOCC3)cc2OC)ncc1Cl | i
CC(C)CCn1c(=O)c2ccc(C(=O)NC(C)C)cc2n2c(=O)n(CC(N)=O)nc12 | i
Cn1cc(-c2cnc3ccc4ccc(CS(=O)(=O)NCc5ccccn5)cc4c(=O)c3c2)cn1 | +
Cc1cc(C)cc(N2C(=O)CSc3c(c4ccccc4n3C)C2C(=O)NCc2ccc(F)cc2)c1 (stereo not drawn) | i
COc1cc2nc(N3CCCC3)nc(NCCCCCN3CCCC3)c2cc1OC | +!
COC(=O)c1cc2n(n1)CC(C)(C(=O)NC1CCCCCC1)N(Cc1cccc(OC)c1)C2=O (stereo not drawn) | i
COCCN(C)Cc1ccc2nc3sc(C(=O)N(C)C4CCCCC4)cn3c2c1 | +
CCc1cccc(N2C(=O)c3cc(-c4ccccc4)nn3CC2(C)C(=O)NCc2ccccc2)c1 (stereo not drawn) | i
CCCc1cc(C(=O)N2CCc3c(nc(-c4cccnc4)[nH]c3=O)C2)n[nH]1 | i
CC1(CO)CC(O)[C@]2(C(=O)O)CCC34CC3(C=CC3[C@]5(C)C(CC[C@]34C)C(C)(CO)[C@@H](O)[C@H](O)[C@@H]5O)C2C1 (stereo partly drawn) | +
CC(=O)Nc1c2n(c3ccccc13)CC(C)(C(=O)NC1CCCC1)N(Cc1ccccc1F)C2=O (stereo not drawn) | i
CCOc1ccc(-c2cc3n(n2)CC(C)(C(=O)NC2CCCCC2)N(C2CCCCC2)C3=O)cc1 (stereo not drawn) | i
CN(C)C/C=C/C(=O)Nc1ccc(C(=O)Nc2cccc(Nc3ncc(Cl)c(-c4c[nH]c5ccccc45)n3)c2)cc1 | +
CCc1ccc(N2C(=O)c3cc4sccc4n3CC2(C)C(=O)NC2CCCCC2)cc1 (stereo not drawn) | i
O=C(OC[C@H]1O[C@H](O[C@]2(CO)O[C@H](CO)[C@@H](O)[C@@H]2O)[C@H](O)[C@@H](O)[C@@H]1O)c1ccc(O)cc1 | i
COc1ccccc1CNC(=O)C1c2c(n(C)c3ccccc23)SCC(=O)N1c1cc(Cl)ccc1OC (stereo not drawn) | i
CC1=CC(=O)C2C(C)(C)CCC[C@]2(C)[C@H]1CC[C@H](C)CC(=O)O (stereo partly drawn) | i
Cc1ccc(CNC(=O)c2ccc3c(=O)[nH]c4c(C(=O)NCC5CCCO5)sc(=S)n4c3c2)cc1 (stereo not drawn) | i
SMILES | Methyltransferases
CCCC1c2cccn2CCN1C(=O)NC1CCCCC1 (stereo not drawn) | i
C[C@H]1c2cccc(O)c2C(O)=C2C(=O)[C@]3(O)C(O)=C(C(N)=O)C(=O)[C@@H](N(C)C)[C@@H]3[C@@H](O)[C@@H]21 | +
OCC1(CC2CC2)CCCN(Cc2ccc(C(F)(F)F)nc2)C1 (stereo not drawn) | i
CCOC(=O)c1ccc(N2C(=O)CSc3c(c4ccccc4n3C)C2C(=O)NCc2ccc(F)cc2)cc1 (stereo not drawn) | i
Cc1cccc(N2CCN(S(=O)(=O)c3cc4c(cc3Br)n(C)c(=O)n4C)CC2)c1C | i
Cc1cccc(N2CCN(C(=O)Cn3ncc4ccc(Cl)cc43)CC2)c1C | i
Cn1c2ccc(NC(=O)c3ccccc3)cc2c(=O)n2nc(C(=O)O)cc12 | i
Cc1ccc(C(=O)O)c2c1N[C@H](c1cccc(Cl)c1)C1CC=CC21 (stereo partly drawn) | +
CCCSc1nc(N[C@@H]2C[C@H]2c2ccc(F)c(F)c2)c2nnn([C@@H]3C[C@H](OCCO)[C@@H](O)[C@H]3O)c2n1 | +
Cn1c(=O)c2ccc(C(=O)NC3CCCCC3)cc2n2c(=O)n(Cc3c(F)cccc3Cl)nc12 | i
COC(=O)C1(C)CCC2(C(=O)O)CCC3(C)C(=CCC4C5(C)CC(O)C(OC6OCC(O)C(O)C6O)C(C)(CO)C5CCC43C)C2C1 (stereo not drawn) | i
CCOC(=O)c1cc2n(n1)CC(C)(C(=O)NC1CCCCC1)N(c1ccc(CC)cc1)C2=O (stereo not drawn) | i
CC1(C(=O)NC2CCCCCC2)Cn2c(ccc2-c2ccco2)C(=O)N1C1CCCCCC1 (stereo not drawn) | i
CCn1cc(CNc2ccc(-c3ccccc3OC)nn2)cn1 | i
